Inconclusive results are not listed. Active and inactive are the calls of the source. Calls come from the whole dose curve; as a rule, active = well fitted inhibition curve with a large enough effect in the polarisation, with a control signal flat (not every such curve was filed as active); inconclusive = small, poorly fitted or top-dose-only effect, or effect the other way, or a change in a side signal; inactive = no such curve, though single readings can be large or run the other way; the % refers to the polarisation.

The test deals with Menin (Homo sapiens) (UniProt O00255). The test can be described thus: Confirmation of Inhibitors Targeting the Menin-MLL Interaction in MLL Related Leukemias: Competition With Fluorescein Labeled MLL-derived Peptide. The settings on record: Fluorescence polarization, fluorescein-MLL peptide displacement from menin; series mostly up to 100 µM. A general note: In fluorescence polarisation assays a small probe gives low polarisation when free and higher when bound to something large.
Menin (Homo sapiens), sequence (O00255 whole entry, looked up): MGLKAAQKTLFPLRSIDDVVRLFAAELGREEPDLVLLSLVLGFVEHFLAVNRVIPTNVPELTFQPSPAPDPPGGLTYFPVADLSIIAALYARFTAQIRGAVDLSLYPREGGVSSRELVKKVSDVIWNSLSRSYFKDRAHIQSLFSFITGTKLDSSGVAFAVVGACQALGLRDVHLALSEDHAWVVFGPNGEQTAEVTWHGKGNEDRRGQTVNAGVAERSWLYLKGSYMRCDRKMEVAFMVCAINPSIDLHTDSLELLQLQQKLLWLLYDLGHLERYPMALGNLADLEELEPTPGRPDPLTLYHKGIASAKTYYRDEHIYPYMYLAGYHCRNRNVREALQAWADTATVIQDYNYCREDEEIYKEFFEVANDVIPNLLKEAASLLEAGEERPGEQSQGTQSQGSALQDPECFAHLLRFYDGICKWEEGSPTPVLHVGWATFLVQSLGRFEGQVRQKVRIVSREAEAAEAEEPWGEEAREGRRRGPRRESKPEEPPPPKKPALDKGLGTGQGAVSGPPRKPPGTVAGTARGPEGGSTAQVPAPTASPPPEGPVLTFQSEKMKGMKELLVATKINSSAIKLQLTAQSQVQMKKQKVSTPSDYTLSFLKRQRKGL
On to `CCN1CCN(CC(=O)Nc2ccc(C(C)=O)cc2)CC1`, for which the call was inactive.

For the molecule `O=C(CSc1nnc(-c2c[nH]c3ccccc23)o1)N1c2ccccc2CCc2ccccc21`, the result was inactive.

For `COc1ccc(CC(=O)Nc2ccc(-c3nnc(-c4ccccc4)o3)cc2)cc1`, the result was inactive.

Regarding `O=C(NC(=S)N1CCCc2ccccc21)c1ccc([N+](=O)[O-])cc1`, the call was inactive.

Turning to `CC(Sc1nnc(Nc2ccccc2)s1)C(=O)Nc1nc(-c2ccccc2)cs1` (stereo not given), the outcome was inactive.

Consider `NC(=O)c1cc2ccccc2o/c1=N/NC(=O)c1cccc(F)c1`, for which the molecule was classed as inactive.

On to `O=C(O)/C(=C\c1ccc(F)cc1)c1ccc(-c2ccccc2)cc1`, for which the molecule was called inactive.

On to `Cc1nc2oc3c(NCC4CCCO4)ncnc3c2c2c1COC(C)(C)C2` (stereo not given), for which the outcome was inactive.

As for `CN[C@H]1[C@H](O)[C@@H](O[C@@H]2[C@H](O)[C@@H](O[C@H]3OC(CN)=CC[C@H]3N)[C@@H](N)C[C@H]2N)OC[C@@]1(C)O`, the molecule was classed as inactive.

In the case of `O=S(=O)(NCCc1c[nH]c2ccccc12)c1ccccc1`, the call was inactive.

For the molecule `CC(c1ccncn1)N(C)Cc1nc(-c2ccc(C(F)(F)F)cc2)no1` (stereo not given), the result was inactive.

As for `Cc1ccc(NC(=O)C(OC(=O)c2ccc(C=O)cc2)c2ccccc2)cc1Cl` (stereo not given), the molecule was called inactive.

With `Cc1ccc(NC(=O)CN2C(=O)S/C(=C\c3ccc(C(=O)O)cc3)C2=O)cc1`, the result was inactive.

In the case of `O=C(CSc1ccc(Cl)cc1)Nc1ccc(NC(=O)c2ccco2)cc1`, the result was inactive.

Take `CCCn1c(C2CCCN2c2nc(C)cs2)nc2cc(Cl)c(Cl)cc21` (stereo not given): the result was inactive.

For `O=c1cc(O)c2ccccc2n1Cc1ccccc1F`, the molecule was classed as inactive.

Regarding `CCc1oc2ccccc2c1C(=O)c1cc(Br)c(O)c(Br)c1`, the call was inactive.

With `O=C(Nc1cccn(Cc2c(Cl)cccc2Cl)c1=O)c1c(Cl)cccc1Cl`, the call was inactive.

Take `CCOc1ccccc1N(CC(=O)Nc1ccccc1C(=O)N1CCCC1)S(C)(=O)=O`: the call was inactive.

Regarding `CCCc1nc2c(=O)[nH]c3ccccc3c2o1`, the molecule was classed as inactive.

`CCC(=O)Nc1ccc(-c2cc(-c3ccccc3)nc(-c3ccc(NC(=O)CC)cc3)n2)cc1`: the result was inactive.

As to `COc1ccc(NC(=O)N2CC[C@@]3(CCCN(C(=O)c4csnn4)C3)C2)cc1`, the result was inactive.

As for `Cc1cc(N2CCOCC2)nc2ccc(Cl)cc12`, the molecule was classed as inactive.

As for `CCN(CCn1cccn1)Cc1ccccc1OCC(O)CN1CCc2ccccc2C1` (stereo not given), the outcome was inactive.

For the molecule `COc1ccccc1NS(=O)(=O)c1cc(NC(=O)Nc2ccc(Cl)cc2Cl)ccc1N1CCCCC1`, the call was inactive.

Take `CCOC(=O)C1CCN(CC(O)COCc2ccccc2)CC1` (stereo not given): the molecule was classed as inactive.

In the case of `COc1cc2c(cc1NC(=S)NC(=O)c1c(OC)cccc1OC)oc1ccccc12`, the result was inactive.

As to `O=C(O)CCC(=O)Nc1ccc(SSc2ccc(NC(=O)CCC(=O)O)cc2)cc1`, the outcome was inactive.

Consider `CCOc1ccc(C2Nc3ccc4ccccc4c3-c3c2c(=O)oc2ccccc32)cc1` (stereo not given), for which the molecule was classed as inactive.

Take `O=C(CCC1CCCCC1)NCCN1C2=NC[C@H](Cc3ccc(O)cc3)N2C[C@H]1Cc1ccc(O)cc1`: the call was inactive.

Regarding `N#CC1=C(N)OC2=C(C(=O)CC(c3ccco3)C2)C1c1ccc(OCc2c(F)cccc2Cl)cc1` (stereo not given), the outcome was inactive.

On to `COc1cnc(-c2ccccn2)nc1N(C)c1ccccc1`, for which the molecule was called inactive.

`COCCn1c(C)c(C)c2c(NCCc3ccccc3)ncnc21`: the molecule was classed as inactive.

Turning to `CCCC(=O)NC(c1ccccc1Cl)c1ccc2cccnc2c1O` (stereo not given), the outcome was inactive.

As to `O=C(/C=C/c1ccccc1)NC(NC(=S)Nc1cc(Cl)ccc1Cl)C(Cl)(Cl)Cl` (stereo not given), the call was inactive.

The values are drawn from PubChem BioAssay AID2783 (National Center for Advancing Translational Sciences (NCATS), 2010).
